# Results reported in PubChem BioAssay (NCI).
# Compounds without any hit were thinned out: in the full panel of roughly 79,000, 15% have a hit. A number with no mark means an inactive call. Active and inactive are the calls of the source. Cut-off read from the data, not from the text of the source: active = growth inhibition above about 70%; inactive = the rest.
# What was measured:
# [1] = NCI Yeast Anticancer Drug Screen. Data for the rad52 strain (AID 147);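 note: 0% = growth of vehicle-treated control cultures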; conditions: S. cerevisiae rad52 mutant growth inhibition, hits give high values
# In short: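 Measured: yeast growth inhibition. System: strain with a defined DNA damage repair alteration. Reference: vehicle-treated control cultures.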
# [2] = NCI Yeast Anticancer Drug Screen. Data for the wt1 strain (AID 149);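 note: 0% = growth of vehicle-treated wt1 cultures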; conditions: S. cerevisiae wt1 strain (SPY 50644) growth inhibition, hits give high values
# In short: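 Vehicle-normalised growth inhibition; strain wt1; compound exposure.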
# [3] = NCI Yeast Anticancer Drug Screen. Data for the rad50EPP+ strain (AID 151);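 note: 0% = growth of vehicle-treated control cultures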; conditions: S. cerevisiae rad50 mutant strain, hits give high values
# In short: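 One strain with a rad50 alteration (rad50EPP+) was compound-treated, its growth then compared to that of vehicle controls.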
# [4] = NCI Yeast Anticancer Drug Screen. Data for the mgt1 strain (AID 153); conditions: S. cerevisiae mgt1 mutant growth inhibition, hits give high values
# In short: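 After exposure of the mgt1 yeast mutant to compound, growth was measured and reported as inhibition compared with vehicle controls.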
# [5] = NCI Yeast Anticancer Drug Screen. Data for the rad50 strain (AID 155);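 note: 0% = growth of vehicle-only cultures of the same strain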; conditions: S. cerevisiae rad50 strain growth inhibition, hits give high values
# In short: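 A DNA repair-deficient yeast mutant serves as the test organism; compound-induced growth inhibition is calculated against vehicle-treated cells.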
# [6] = NCI Yeast Anticancer Drug Screen. Data for the mec2-1 strain (AID 157); conditions: S. cerevisiae mec2-1 strain, hits give high values
# In short: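 Test agents were screened against the mec2-1 yeast strain, with defined DNA repair or cell cycle alteration. Growth was scored as inhibition against vehicle-only controls.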
# [7] = NCI Yeast Anticancer Drug Screen. Data for the rad14 strain (AID 159);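 note: 0% = growth of vehicle-treated control cultures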; conditions: S. cerevisiae rad14 strain growth inhibition, hits give high values
# In short: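 Vehicle-treated cultures served as the baseline for growth inhibition of a DNA repair-mutant yeast strain exposed to each compound.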
# [8] = NCI Yeast Anticancer Drug Screen. Data for the sgs1 mgt1 strain (AID 161);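 note: 0% = growth of cultures given vehicle only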; conditions: S. cerevisiae sgs1 mgt1 strain, hits give high values
# In short: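 Test agents were incubated with a DNA-repair-mutant yeast strain. Growth was then read and compared against vehicle-treated controls.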
# [9] = NCI Yeast Anticancer Drug Screen. Data for the CLN2oe strain (AID 163);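 note: 0% = growth of vehicle-only control cultures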; conditions: S. cerevisiae CLN2oe strain, hits give high values
# In short: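 Here, growth inhibition in a cell-cycle-altered yeast strain after compound exposure was quantified against vehicle control growth.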
# [10] = NCI Yeast Anticancer Drug Screen. Data for the cln2 rad14 strain (AID 165);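 note: 0% = growth equal to vehicle treated cultures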; conditions: S. cerevisiae cln2 rad14 strain, hits give high values
# In short: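 Growth of compound-exposed yeast (cln2 rad14 genotype) measured and expressed as inhibition relative to vehicle.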
# [11] = NCI Yeast Anticancer Drug Screen. Data for the bub3 strain (AID 167); conditions: S. cerevisiae bub3 mutant strain, hits give high values
# In short: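 Inhibition values come from growth of compound-treated mutant yeast normalised to vehicle-treated controls.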
# [12] = NCI Yeast Anticancer Drug Screen. Data for the wt2 strain (AID 169);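 note: 0% = growth of vehicle-treated yeast cultures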; conditions: S. cerevisiae wt2 strain growth inhibition, hits give high values
# In short: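 Genetically defined yeast strains from a DNA-repair/cell-cycle panel were used. Compound-exposed yeast growth was measured, and the inhibition was calculated relative to vehicle treatment.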
# [13] = NCI Yeast Anticancer Drug Screen. Data for the mlh1 strain (AID 171);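 note: 0% = growth of vehicle-treated control cultures of the same strain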; conditions: S. cerevisiae mlh1 strain growth inhibition, hits give high values
# In short: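 Here the genetically defined yeast mutant is grown with each compound, and the extent to which its growth falls below that of vehicle-exposed cells is reported.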
# [14] = NCI Yeast Anticancer Drug Screen. Data for the sgs1 strain (AID 173);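 note: 0% = growth of vehicle-only control cultures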; conditions: S. cerevisiae sgs1 mutant, hits give high values
# In short: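 Relative growth inhibition, referenced to vehicle, was determined in a yeast strain with a defined alteration affecting DNA damage repair or cell cycle control after compound exposure.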
# [15] = NCI Yeast Anticancer Drug Screen. Data for the mlh1 rad18 strain (AID 175); conditions: S. cerevisiae mlh1 rad18 strain growth inhibition, hits give high values
# In short: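 In this whole-cell yeast screen, a strain with altered DNA damage repair is challenged with compound, and its growth is measured against matched vehicle-treated controls.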
# [16] = NCI Yeast Anticancer Drug Screen. Data for the rad18 strain (AID 177); conditions: S. cerevisiae rad18 mutant growth inhibition, hits give high values
# In short: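 Screen uses a yeast strain with a defined lesion in DNA damage repair; compound effect is read as loss of growth compared to untreated vehicle cultures.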
# [17] = at 5.0 µM (retest, dose inferred, filed as 0.5)
# [18] = at 50.0 µM (retest, dose inferred, filed as 5.0)
compound,measurement,setting,value
N#C/C(=C\NC(=S)Nc1ccc(S(N)(=O)=O)cc1)C(=O)c1ccc2ccccc2c1,growth inhibition,[1]; at 1.2 µM,-2%
same,growth inhibition,[1]; at 3.7 µM,-1%
same,growth inhibition,[1]; at 11.0 µM,0%
same,growth inhibition,[1]; at 33.0 µM,-3%
same,growth inhibition,[1]; at 100.0 µM,3%
same,growth inhibition,[2]; at 1.2 µM,2%
same,growth inhibition,[2]; at 3.7 µM,3%
same,growth inhibition,[2]; at 11.0 µM,1%
same,growth inhibition,[2]; at 33.0 µM,1%
same,growth inhibition,[2]; at 100.0 µM,3%
same,growth inhibition,[3]; at 1.2 µM,-1%
same,growth inhibition,[3]; at 3.7 µM,-3%
same,growth inhibition,[3]; at 11.0 µM,0%
same,growth inhibition,[3]; at 33.0 µM,0%
same,growth inhibition,[3]; at 100.0 µM,-2%
same,growth inhibition,[4]; at 1.2 µM,-2%
same,growth inhibition,[4]; at 3.7 µM,-3%
same,growth inhibition,[4]; at 11.0 µM,-3%
same,growth inhibition,[4]; at 33.0 µM,-12%
same,growth inhibition,[4]; at 100.0 µM,0%
same,growth inhibition,[5]; at 1.2 µM,-5%
same,growth inhibition,[5]; at 3.7 µM,-16%
same,growth inhibition,[5]; [17],57%
same,growth inhibition,[5]; at 11.0 µM,-18%
same,growth inhibition,[5]; at 33.0 µM,-2%
same,growth inhibition,[5]; [18],97% (active)
same,growth inhibition,[5]; at 50.0 µM,-13.3%
same,growth inhibition,[5]; at 100.0 µM,-1%
same,growth inhibition,[6]; at 1.2 µM,0%
same,growth inhibition,[6]; at 3.7 µM,2%
same,growth inhibition,[6]; [17],87% (active)
same,growth inhibition,[6]; at 11.0 µM,2%
same,growth inhibition,[6]; at 33.0 µM,5%
same,growth inhibition,[6]; [18],95% (active)
same,growth inhibition,[6]; at 50.0 µM,-3.5%
same,growth inhibition,[6]; at 100.0 µM,-1%
same,growth inhibition,[7]; at 1.2 µM,-1%
same,growth inhibition,[7]; at 3.7 µM,-1%
same,growth inhibition,[7]; at 11.0 µM,1%
same,growth inhibition,[7]; at 33.0 µM,2%
same,growth inhibition,[7]; at 100.0 µM,6%
same,growth inhibition,[8]; [17],25%
same,growth inhibition,[8]; [18],96% (active)
same,growth inhibition,[8]; at 50.0 µM,-13.2%
same,growth inhibition,[9]; at 1.2 µM,-2%
same,growth inhibition,[9]; at 3.7 µM,-4%
same,growth inhibition,[9]; at 11.0 µM,-4%
same,growth inhibition,[9]; at 33.0 µM,0%
same,growth inhibition,[9]; at 100.0 µM,-1%
same,growth inhibition,[10]; [17],92% (active)
same,growth inhibition,[10]; [18],78% (active)
same,growth inhibition,[10]; at 50.0 µM,39.2%
same,growth inhibition,[11]; at 1.2 µM,-2%
same,growth inhibition,[11]; at 3.7 µM,-1%
same,growth inhibition,[11]; [17],99% (active)
same,growth inhibition,[11]; at 11.0 µM,-2%
same,growth inhibition,[11]; at 33.0 µM,-3%
same,growth inhibition,[11]; [18],91% (active)
same,growth inhibition,[11]; at 50.0 µM,-16.1%
same,growth inhibition,[11]; at 100.0 µM,-3%
same,growth inhibition,[12]; at 1.2 µM,-1%
same,growth inhibition,[12]; at 3.7 µM,-1%
same,growth inhibition,[12]; at 11.0 µM,-1%
same,growth inhibition,[12]; at 33.0 µM,0%
same,growth inhibition,[12]; at 100.0 µM,-1%
same,growth inhibition,[13]; at 1.2 µM,-1%
same,growth inhibition,[13]; at 3.7 µM,1%
same,growth inhibition,[13]; at 11.0 µM,1%
same,growth inhibition,[13]; at 33.0 µM,3%
same,growth inhibition,[13]; at 100.0 µM,5%
same,growth inhibition,[14]; at 1.2 µM,0%
same,growth inhibition,[14]; at 3.7 µM,2%
same,growth inhibition,[14]; at 11.0 µM,0%
same,growth inhibition,[14]; at 33.0 µM,7%
same,growth inhibition,[14]; at 100.0 µM,9%
same,growth inhibition,[15]; [17],84% (active)
same,growth inhibition,[15]; [18],97% (active)
same,growth inhibition,[15]; at 50.0 µM,22.1%
same,growth inhibition,[16]; at 1.2 µM,-9%
same,growth inhibition,[16]; at 3.7 µM,-1%
same,growth inhibition,[16]; at 11.0 µM,0%
same,growth inhibition,[16]; at 33.0 µM,-1%
same,growth inhibition,[16]; at 100.0 µM,5%
CCC[CH2][Sn]([CH2]CCC)([CH2]CCC)/[C](=C/[Si](C)(C)c1ccccc1)c1ccc2c(c1)OCO2,growth inhibition,[1]; at 1.2 µM,11%
same,growth inhibition,[1]; at 3.7 µM,48%
same,growth inhibition,[1]; at 11.0 µM,92% (active)
same,growth inhibition,[1]; at 33.0 µM,90% (active)
same,growth inhibition,[1]; at 100.0 µM,87% (active)
same,growth inhibition,[2]; at 1.2 µM,3%
same,growth inhibition,[2]; at 3.7 µM,15%
same,growth inhibition,[2]; at 11.0 µM,94% (active)
same,growth inhibition,[2]; at 33.0 µM,92% (active)
same,growth inhibition,[2]; at 100.0 µM,89% (active)
same,growth inhibition,[3]; at 1.2 µM,6%
same,growth inhibition,[3]; at 3.7 µM,17%
same,growth inhibition,[3]; at 11.0 µM,33%
same,growth inhibition,[3]; at 33.0 µM,66%
same,growth inhibition,[3]; at 100.0 µM,74% (active)
same,growth inhibition,[4]; at 1.2 µM,0%
same,growth inhibition,[4]; at 3.7 µM,26%
same,growth inhibition,[4]; at 11.0 µM,95% (active)
same,growth inhibition,[4]; at 33.0 µM,92% (active)
same,growth inhibition,[4]; at 100.0 µM,93% (active)
same,growth inhibition,[5]; at 1.2 µM,13%
same,growth inhibition,[5]; at 3.7 µM,72% (active)
same,growth inhibition,[5]; [17],67%
same,growth inhibition,[5]; at 11.0 µM,89% (active)
same,growth inhibition,[5]; at 33.0 µM,87% (active)
same,growth inhibition,[5]; [18],67%
same,growth inhibition,[5]; at 50.0 µM,91.2% (active)
same,growth inhibition,[5]; at 100.0 µM,87% (active)
same,growth inhibition,[6]; at 1.2 µM,-1%
same,growth inhibition,[6]; at 3.7 µM,17%
same,growth inhibition,[6]; [17],27%
same,growth inhibition,[6]; at 11.0 µM,94% (active)
same,growth inhibition,[6]; at 33.0 µM,92% (active)
same,growth inhibition,[6]; [18],27%
same,growth inhibition,[6]; at 50.0 µM,93.7% (active)
same,growth inhibition,[6]; at 100.0 µM,91% (active)
same,growth inhibition,[7]; at 1.2 µM,1%
same,growth inhibition,[7]; at 3.7 µM,24%
same,growth inhibition,[7]; at 11.0 µM,95% (active)
same,growth inhibition,[7]; at 33.0 µM,93% (active)
same,growth inhibition,[7]; at 100.0 µM,93% (active)
same,growth inhibition,[8]; [17],75% (active)
same,growth inhibition,[8]; [18],75% (active)
same,growth inhibition,[8]; at 50.0 µM,91.8% (active)
same,growth inhibition,[9]; at 1.2 µM,-5%
same,growth inhibition,[9]; at 3.7 µM,4%
same,growth inhibition,[9]; at 11.0 µM,92% (active)
same,growth inhibition,[9]; at 33.0 µM,89% (active)
same,growth inhibition,[9]; at 100.0 µM,84% (active)
same,growth inhibition,[10]; [17],7%
same,growth inhibition,[10]; [18],7%
same,growth inhibition,[10]; at 50.0 µM,91.3% (active)
same,growth inhibition,[11]; at 1.2 µM,-2%
same,growth inhibition,[11]; at 3.7 µM,10%
same,growth inhibition,[11]; [17],14%
same,growth inhibition,[11]; at 11.0 µM,93% (active)
same,growth inhibition,[11]; at 33.0 µM,89% (active)
same,growth inhibition,[11]; [18],14%
same,growth inhibition,[11]; at 50.0 µM,92% (active)
same,growth inhibition,[11]; at 100.0 µM,89% (active)
same,growth inhibition,[12]; at 1.2 µM,0%
same,growth inhibition,[12]; at 3.7 µM,35%
same,growth inhibition,[12]; at 11.0 µM,95% (active)
same,growth inhibition,[12]; at 33.0 µM,92% (active)
same,growth inhibition,[12]; at 100.0 µM,93% (active)
same,growth inhibition,[13]; at 1.2 µM,7%
same,growth inhibition,[13]; at 3.7 µM,47%
same,growth inhibition,[13]; at 11.0 µM,93% (active)
same,growth inhibition,[13]; at 33.0 µM,92% (active)
same,growth inhibition,[13]; at 100.0 µM,91% (active)
same,growth inhibition,[14]; at 1.2 µM,1%
same,growth inhibition,[14]; at 3.7 µM,44%
same,growth inhibition,[14]; at 11.0 µM,94% (active)
same,growth inhibition,[14]; at 33.0 µM,90% (active)
same,growth inhibition,[14]; at 100.0 µM,90% (active)
same,growth inhibition,[15]; [17],44%
same,growth inhibition,[15]; [18],44%
same,growth inhibition,[15]; at 50.0 µM,89% (active)
